Screening results: PubChem BioAssay, several laboratories
This is a sample that favours compounds with a hit; in the whole collection about 12% have one here.
INS promoter inh = TRM-6 insulin promoter activity inhibition; hit rate 0.9% among 130,000; TRM-6 cells (human fetal islet line), insulin promoter-eGFP reporter, imaging; reporter expression induced with tamoxifen; inhibition, % at 2 µM; AID 1273;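 active means inhibition above the mean plus 3 SD, with well images judged a real hit on visual review, cut at about 60% in these data, passing the limit was not always enough; inconclusive means inhibition over the cutoff but images rejected on review; inactive means inhibition not above the cutoff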
ROMK primary = human ROMK K+ channel modulation, primary screen; P48048; Tet-inducible ROMK, thallium flux fluorescence; actives lie on both sides; B-score at 10 µM; hit rate 2% among 130,000; AID 1918;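 active means signal ratio slope over the read window, or its plate-corrected B-score, at least 3 SD from the plate mean, either direction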;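 further: B-score of the F/F0 ratio slope over 7 to 12 s after thallium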
Target sequence (P48048 whole entry, looked up): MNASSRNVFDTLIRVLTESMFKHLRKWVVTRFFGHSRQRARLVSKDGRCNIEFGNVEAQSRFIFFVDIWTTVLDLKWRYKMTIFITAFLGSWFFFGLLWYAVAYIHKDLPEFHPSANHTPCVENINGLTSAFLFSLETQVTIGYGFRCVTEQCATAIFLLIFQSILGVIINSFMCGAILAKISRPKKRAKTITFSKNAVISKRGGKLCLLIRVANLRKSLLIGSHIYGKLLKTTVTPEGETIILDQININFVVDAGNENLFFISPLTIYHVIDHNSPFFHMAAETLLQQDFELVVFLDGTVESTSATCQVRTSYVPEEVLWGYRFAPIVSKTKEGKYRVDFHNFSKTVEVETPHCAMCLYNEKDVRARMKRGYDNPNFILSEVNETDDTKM
Insulin prom up = MIN6 insulin promoter up-regulation; MIN6 insulin promoter-GFP reporter, high-content imaging; active compounds read high; z-score at 5 µM; hit rate 0.3% among 190,000;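 active means z-score above 3 at 5 µM with at least 500 cells counted in the well; inconclusive means wells under 500 cells, flagged as cytotoxic or low count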
L major viab = reduces viability of Leishmania major promastigotes; resazurin fluorescence viability; inhibition, % at 10 µM; hit rate 9% among 200,000; AID 1063; in the data active means inhibition above about 50%;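 further: promastigotes grown with compound for 44 hours at 28 °C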
WT yeast gro inh = growth inhibition of WT yeast, mitochondrial fusion screen. mitochondrial fusion phenotypic screen, WT strain. inhibition, % at 10 µM. hit rate 2.1% among 190,000. AID 1362; in the data active means inhibition above about 58%; tested in S. cerevisiae
Cl transport mod = KCC2 (human) Cl- transport modulation; B-score of Tl+ flux slope (higher = more flux/activation; lower = inhibition) at 10 µM; hit rate 2.2% among 190,000; KCC2 cells, thallium flux FluoZin-2 fluorescence; Q9H2X9;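 active means thallium flux slope and its plate-corrected score both differing from the plate sample mean at a set confidence after two filtering rounds, in either direction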;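 further: slope of fluorescence scaled to starting intensity during 10 to 20 s after thallium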
* = called active by the depositor; ? = inconclusive; / = no result given.

SMILES	INS promoter inh	ROMK primary	Insulin prom up	L major viab	WT yeast gro inh	Cl transport mod
Cc1onc(-c2ccccc2Cl)c1C(=O)OCC(=O)Nc1cccc(S(=O)(=O)N2CCOCC2)c1	-10.5	0.434	/	63.8*	5.6	-1.8
CCOC(=O)c1c(N)n(C2CC(C)(C)NC(C)(C)C2)c2nc3ccccc3nc12	0.0	/	-0.87	83.3*	-6.0	0.63
O=C(c1ccccc1NS(=O)(=O)c1cccc(C(F)(F)F)c1)N1CCc2ccccc21	-1.3	/	0.31	65.5*	19.7	-0.238
OCCC1CN(Cc2nc3c(s2)CCCC3)CCN1CCc1ccccc1 (stereo not given)	/	-1.74	0.4	75.7*	6.0	-0.964
CCOc1ccc(NC(=O)CN2CCN(S(=O)(=O)c3ccc(Cl)cc3)CC2)cc1	-45.5	0.611	/	-6.0	3.4	-0.0183
CCCn1c(=N)n(CCOCCOCCn2c(=N)n(CCC)c3ccccc32)c2ccccc21	-5.0	-3.08	/	88.0*	/	-0.012
CCCCCOc1ccc(CSc2n[nH]c(C)n2)cc1	7.7	/	0.45	7.0	79.8*	0.00559
Cc1c(C)n(CC(O)CNc2ccccc2)c2ccccc12 (stereo not given)	-89.7	0.0447	/	3.6	34.5	0.032
O=C(Cc1ccccn1)Nc1ccccc1	-6.5	/	/	-4.9	-0.8	0.0818
Nc1cc(-c2cccc([N+](=O)[O-])c2)[nH]n1	/	/	0.75	-3.0	-16.2	-0.129
COc1ccc(NC(=O)/C(Cl)=C(/Cl)S(=O)Cc2ccc(Cl)cc2)cn1 (stereo not given)	-387.8	-0.0139	-0.63	100.4*	91.0	/
C=CCn1c(-c2cccc(OC)c2)n[nH]c1=S	26.5	-0.38	0.04	-4.0	-1.7	0.131
CCCOc1ccc(CC(=O)NNC(=S)Nc2ccccc2)cc1Br	-11.6	/	-1.42	22.9	44.3	0.625
O=C(NC(=S)Nc1ccccc1)c1csnn1	20.6	/	0.16	-1.8	10.5	43.4*
Cc1ccc(C)c(SCC(=O)Nc2cccc(S(=O)(=O)NC3=NCCCCC3)c2)c1	-38.5	-0.365	-0.13	3.5	1.9	-1.96
CC(=O)C(=Nc1ccccc1Cl)NNc1ccc(Cl)cc1	75.0*	-0.729	-1.32	93.0*	60.0*	-0.458
CCOCCCNC(=S)N1CCCN(c2nc3c(C)c(C)ccc3cc2C#N)CC1	-52.4	-1.22	-1.87	12.5	73.8*	-0.696
COC(=O)CN1C(=S)N(c2ccc(OC)cc2)C(=O)/C1=C/c1cccs1	-37.8	-0.00251	0.55	69.0*	12.9	1.05
COc1cccc(Cn2c(NCc3cccnc3)nc3c2c(=O)n(C)c(=O)n3C)c1	11.1	/	-0.89	4.3	-26.0	0.0721
CC(=O)c1ccc(N2CCN(C(=S)Nc3ccccc3F)CC2)cc1	/	/	0.68	-2.2	-14.2	0.187
Cc1ccc(-n2cccc2/C=C2/C(=N)N3C(=NC2=O)SN=C3S(C)(=O)=O)cc1	0.0	-0.235	0.53	-9.0	-10.7	-3.65
Cc1nn2c(Nc3ccc(F)cc3)c3c(nc2c1-c1ccccc1)CCC3	86.7*	/	-0.14	-4.4	12.6	0.338
CC1=CC(C)(C)N(S(=O)(=O)c2ccc(C)cc2)c2ccc(C)cc21	50.7	2.2	-2.9	99.6*	63.0*	-0.881
COc1ccc(CNC(=O)c2c(N)n(CCCN3CCOCC3)c3nc4ccccc4nc23)cc1	5.6	0.322	/	86.5*	-5.8	1.05
CCSc1cnn(-c2ccccc2)c(=O)c1SCC	-8.3	0.0029	0.05	23.1	-18.1	0.672
SMILES	INS promoter inh	ROMK primary	Insulin prom up	L major viab	WT yeast gro inh	Cl transport mod
CCCCNC(=S)Nc1ccccc1Cc1ccccc1	-54.5	-0.795	-0.43	11.5	72.6*	0.0117
COc1ccc(-c2cc(CNC(C)=O)on2)cc1	/	/	/	-6.4	32.4	-0.0991
CCS(=O)(=O)N1CCN(Cc2ccccc2OC)CC1	-85.7	/	-0.5	60.1*	-28.3	-0.097
CCCN1C(=O)/C(=C/c2nc3ccccc3c(=O)[nH]2)c2cc(C)ccc21	/	/	0.13	/	/	0.0974
CN1CCCN(C(c2ccccc2)c2ccc(Cl)cc2)CC1 (stereo not given)	-54.5	/	/	98.7*	14.3	0.626
CC(Oc1ccc(Cl)cc1Cl)C(=O)NNC(=O)C(=O)N1CCCCC1 (stereo not given)	-18.9	0.405	-0.24	60.4*	-31.9	1.15
Cc1ccc(C(C)C)c(OCc2nnc3n2CCCCC3)c1	/	-0.813	0.03	21.8	-1.1	-0.386
O=C(c1cc2ccccc2o1)N1CCN(c2ccccc2Cl)CC1	/	/	1.28	29.6	75.1*	-2.14
Cn1cncc1C(=O)c1ccccc1	/	/	-0.56	/	/	1.03
COc1ccccc1C(C)NC(=O)c1ccc(C)o1 (stereo not given)	17.4	0.029	/	8.5	-16.7	-1.22
COc1cc(OC)cc(C(=O)N[C@H](C(=O)NC23CC4CC(CC(C4)C2)C3)C(C)C)c1	-18.3	-0.147	-0.8	64.3*	14.6	-0.527
COc1ccc(-c2c(C)[nH]n3c(=O)c(Cc4ccccc4)c(C)nc23)cc1	/	/	/	81.0*	-5.7	1.46
COc1ccccc1-n1c(CCn2nc(C)c(Br)c2C)n[nH]c1=S	-25.0	/	0.2	-6.8	-15.9	-0.138
Cc1ccc(Nc2nc(N)nc(CSc3nc4ccccc4s3)n2)cc1	-20.0	/	/	23.2	86.3*	-2.4
CCOc1ccccc1CN1CCN(Cc2ccc(C)o2)CC1CCO (stereo not given)	/	-0.0184	-0.06	-2.0	-15.2	-0.00456
Cc1cccc(C(=O)Oc2ccccc2/C=N/Nc2ccc([N+](=O)[O-])cc2)c1	-63.3	/	-0.15	98.1*	-2.7	-0.368
Nn1c(SC/C=C/c2ccccc2)nnc1-c1ccncc1	?	-0.361	-0.09	1.7	5.7	-0.286
CC1CCc2ccccc2N1C(=N)N(C)C (stereo not given)	/	0.13	-0.09	-8.3	7.2	-0.147
Cc1cccc(C2CC(c3ccc(Br)cc3)Nc3nc(N)nn32)c1 (stereo not given)	/	/	1.6	72.9*	12.2	/
CCC(=O)N1CCN(c2ccc(NC(=O)c3cc4ccccc4o3)cc2Cl)CC1	11.6	/	-0.44	37.0	-17.4	-0.456
Cc1ccc(C2(c3noc(CN4C[C@@H](C)O[C@@H](C)C4)n3)CCCC2)cc1	/	/	-0.44	11.9	6.0	/
CN1CCN(c2ccc([N+](=O)[O-])cc2NC(=O)c2ccccc2)CC1	/	-0.661	-0.55	-3.8	13.9	/
O=C(COC(=O)c1ccccn1)Nc1cccc(Cl)c1Cl	23.3	/	-0.12	1.1	96.9*	/
CCC(=O)NC(c1ccc(N(C)C)cc1)c1c(O)ccc2ccccc12 (stereo not given)	/	-0.11	0.31	100.0*	1.3	0.392
O=C(COC(=O)CC(c1ccccc1)c1ccccc1)NCc1ccc(Cl)cc1	-37.7	/	0.68	68.8*	63.4*	-0.0371
CCOC(=O)c1ccc2ncc(-c3ccccc3)nc2c1	/	0.575	-0.78	-4.8	0.6	-0.722
CCCC(=O)Nc1cccc(C(=O)Nc2nccs2)c1	/	/	1.33	34.9	4.9	-0.115
CC1CCN(CCOc2ccc(Cl)c(Cl)c2)CC1	-15.4	-0.541	-0.18	87.6*	1.0	-0.657
COc1cc(NC(=S)NCc2cccnc2)cc(OC)c1OC	/	-0.14	-0.08	11.7	4.6	0.206
